# Screening results deposited in PubChem by National Center for Advancing Translational Sciences (NCATS).
# Rows were chosen to be rich in hits. Some 19% of all compounds tested hit in one or more screens of this group.
# HT1080 IDH1KD tx: kills HT-1080 cells with IDH1 knockdown | HT-1080 IDH1 knockdown viability, ATP luminescence, 48 h | Potency, µM (titrated, usually from 46.1 µM), for inactives: at the highest dose activity, negative = toxicity, most hits filed as cytotoxic | 2% of 360,000 active | AID 686971;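 further: 0% = DMSO wells and -100% = cell-free medium wells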
#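 Using the IDH1-knockdown HT-1080 line run in the same batch and compound series as the NT line, viability after 48 h at 37 °C was determined by CellTiter-Glo luminescence and expressed as % activity.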
# KB-3-1 tox: kills parental KB-3-1 adenocarcinoma cells. KB-3-1 viability, CellTiter-Glo ATP luminescence, 72 h. Potency, µM (highest dose often 46.1 µM), actives largely listed as cytotoxic. 1.4% of 400,000 active. AID 1347075; further: nearly all actives have a fitted effect of over 60% in size
#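 72 h, 37 °C compound treatment of KB-3-1 parental cells; CellTiter-Glo added, 10 min, luminescence read. Data corrected against DMSO-only plates and normalized before curve fitting.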
# HT1080NT lethal: kills 2HG-producing HT-1080-NT fibrosarcoma cells; HT-1080-NT fibrosarcoma viability, CellTiter-Glo ATP luminescence, 48 h; Potency, µM (highest dose often 46.1 µM), inactives show top-dose activity, negative = less viability, hits mostly cytotoxic; 1.6% of 360,000 active;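 further: NT is the 2HG producing partner of a matched IDH1 knockdown line; 0% = DMSO-treated cells and -100% = media-only wells without cells; nearly all actives have a fitted effect of over 55% in size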
#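 A 48-hour cytotoxicity screen used HT-1080-NT cells plated 2 hours before compound delivery. ATP-based CellTiter-Glo luminescence measured viability, normalized to DMSO and no-cell controls.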
# DT40 TDP1 no CPT: qHTS for Inhibitors of human tyrosyl-DNA phosphodiesterase 1 (TDP1): qHTS in cells in absence of CPT; 15% of 420,000 active; Potency, µM (series often up to 46.2 µM), for the others: top-dose activity change, negative = growth inhibition, actives largely listed as inhibitors; DT40 Tdp1-/- hTDP1 cells, no CPT, ATP luminescence, 48 h; further: nearly all actives have a fitted effect of over 55% in size
#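 No-CPT arm: Tdp1-/-;hTDP1 DT40 cells (400/well) plus compounds, incubated ≥48 hr at 37 °C. Readout CellTiter-Glo luminescence.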
# KB-V1 cytotox: KB-V1 MDR subline cytotoxicity | Potency, µM (highest dose often 46.1 µM), usual class: cytotoxic | 3.4% of 400,000 active | KB-V1 MDR cells viability, CellTiter-Glo, 72 h | AID 1347076; further: nearly all actives have a fitted effect of over 60% in size
#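 Compound-treated KB-V1 multidrug-resistant cells, 72 h, 37 degrees C; viability by CellTiter-Glo. Fitted qHTS curves give the values.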
# DT40 TDP1 CPT: DT40-hTDP1 cell growth loss with CPT; chicken DT40 Tdp1-/-;hTDP1 cells + 20 nM CPT, ATP luminescence, 48 h; Potency, µM (top dose mostly 46.2 µM), for the others: at the top dose activity change, negative = growth inhibition, usual class: inhibitors; 12% of 420,000 active; further: nearly all actives have a fitted effect of over 55% in size
#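 Chicken DT40 Tdp1-/- cells stably complemented with human TDP1 were seeded at 400 cells/well in medium containing 20 nM camptothecin, exposed to pin-transferred compounds, and grown at 37 °C for at least 48 hr. Viability was read as ATP luminescence.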
# Numbers without * were called inactive; i = inactive; ? = inconclusive; . = no result shown; ! = not confirmed by another sample; [ ] = another dose, or the depositor's remark. The call rests on the fitted dose curve; in most records, active means well fitted curve in the direction sought with a large enough effect; inconclusive means small, poorly fitted or top-dose-only effect, or another doubt; inactive means no such curve, though single readings can be large; an effect the other way counts as inactive or inconclusive. Unless noted, on the % scale 0 is the no-effect control and ±100 the full control effect; potency means the concentration at half of the fitted maximal effect.
SMILES,HT1080 IDH1KD tx,KB-3-1 tox,HT1080NT lethal,DT40 TDP1 no CPT,KB-V1 cytotox,DT40 TDP1 CPT
C=CCN(C(=O)C1CSC2(C)CCC(=O)N12)c1nc(-c2ccccc2)cs1 (configuration not stated),-22%,i,-7%,23µM*,i,18µM*
COc1ccc(C)cc1-n1cnnn1,2%,i,6%,-3%,i,0%
CC(=O)Nc1ccc(OCC(O)Cn2c(C)nc3ccccc32)cc1 (configuration not stated),-5%,i,-4%,?,i,?
Cc1nn(-c2cccc(Cl)c2)c2c1C(c1cccnc1)C(C#N)=C(N)O2 (configuration not stated),-9%,i,-8%,?,i,?
COc1ccc2cc(CN(CC3CCCO3)S(=O)(=O)c3ccc(C(C)=O)cc3)c(=O)[nH]c2c1 (configuration not stated),19%,i,0%,?,i,-27%
CC(C)CCN1CCN(Cc2ccc(N3CCNC3=O)cc2)CC1CCO (configuration not stated),-3%,i,-1%,-11%,i,-3%
CCOC(=O)c1ccc(NC2=CC(c3ccc(O)c(OCC)c3)N(c3ccc(C(=O)OCC)cc3)C2=O)cc1 (configuration not stated),.,i,.,13µM*,i,13µM*
CC(C)Sc1nc(N2CCOCC2)c2c(c1C#N)CC(C)(C)N(C)C2,-5%,i,0%,16µM*,i,18µM*
Cc1ccc2[nH]c(C(F)(F)F)cc(=O)c2c1,?,i,-25%,12µM*,?,?
CCc1ccccc1N(C(C)=O)c1nc(CN=C=S)cs1,-4%,i,3%,?,i,23µM*
Cc1ccc(-n2c(=O)c3c4c(sc3n(CC(=O)Nc3ccccc3C)c2=O)CCCCC4)cc1C,.,i,.,-3%,i,10%
NC(=O)c1c(NC(=O)CN2CCCC2)sc2c1CCCC2,20%,i,18%,16µM*,i,9.2µM*
COc1cccc(-c2nn(C)c3sc(C(=O)NCCc4cccc(C)c4)cc23)c1,.,?,.,5.2µM*,i,10µM*
Cc1cccnc1NC(=O)c1cccc(S(=O)(=O)N2CCCc3ccccc32)c1,-4%,i,-2%,?,?,?
O=C(c1ccco1)N1CCN(CCCCOc2ccc(F)cc2)CC1,-2%,i,9%,?,i,?
Cc1nc2c3ccccc3nc(SCC(=O)N3CC(C)CC(C)C3)n2n1 (configuration not stated),-5%,i,2%,?,0.58µM*,?
Cc1ccc(S(=O)(=O)Nc2cccc(-c3ccc(N4CCCCCC4)nn3)c2)cc1C,-8%,i,?,23µM*,?,?
FC(F)(F)c1ccccc1-c1cncnc1NCCN1CCOCC1,.,.,.,1.5µM*,.,1µM*
O=C(CCCC(=O)NN=Cc1ccc(Cl)cc1Cl)NN=Cc1ccc(Cl)cc1Cl,9%,i,10%,?,i,-14%
Cc1ccccc1CSCc1nc(N)nc(Nc2ccccc2C)n1,-9%,i,-4%,?,i,?
COc1cc(C2c3cc4c(cc3C(O)C3COCC23)OCO4)cc(OC)c1OC (configuration not stated),?,5.2µM*,26µM*,?,?,?
O=C(NCCc1ccccc1)c1cc(Sc2cccc(Cl)c2)nc2ccccc12,.,i,.,16µM*,i,?
CCOc1ccccc1N(CC(=O)NCCSc1ccccn1)S(=O)(=O)c1ccc(C)cc1,-10%,i,-6%,21µM*,i,?
COc1ccccc1NS(=O)(=O)c1ccc2oc(SCC(=O)N3CCNC3=O)nc2c1,1%,i,-5%,?,i,3.7µM*
COc1ccc(Cn2c(=O)c3oc4ccccc4c3n(CC(=O)Nc3c(C)cccc3C)c2=O)cc1,.,.,.,5.8µM*,.,7.3µM*
SMILES,HT1080 IDH1KD tx,KB-3-1 tox,HT1080NT lethal,DT40 TDP1 no CPT,KB-V1 cytotox,DT40 TDP1 CPT
COc1cc(OC)nc(C(NC(=O)C2CCN(Cc3ccc(Oc4ccccc4)cc3)CC2)c2ccccc2C)n1 (configuration not stated),?,i,16µM*,?,i,?
Cn1c(=O)c2c(nc(Cl)n2CC(=O)N2CCCCC2)n(C)c1=O,28%,i,11%,-7%,i,6%
COc1ccc(CNC(=O)C/C(C)=N/NC(=O)COc2ccc(C)cc2Br)cc1,18µM*,5.8µM*,16µM*,3.7µM*,?,2.3µM*
COc1ccc(OC)c(CCNc2nccn(-c3ccc(C)c(C)c3)c2=O)c1,.,i,.,21µM*,i,15µM*
COc1ccc(NC(=O)C2(S(=O)(=O)c3ccc(C)cc3)CC2)cc1,4%,i,0%,-10%,i,-7%
Cc1cccc(NC(=O)COc2coc(CN3CCN(c4ccccc4)CC3)cc2=O)c1,3%,i,-1%,18µM*,i,21µM*
CCCCNC(=O)C[C@@H]1C[C@@]2(C(=O)OC)CC(C)(C)CC=C2N(Cc2cccc3ccccc23)C1=O,?,i,-27%,?,?,?
O=C(O)c1ccc(-n2nc(-c3ccccc3O)nc2-c2ccccc2O)cc1,.,.,.,21µM*,.,?
C=CCn1c(=O)c2c(nc3n2CCN3c2cccc(Cl)c2C)n(C)c1=O,-1%,i,7%,?,8.2µM*,-27%
COc1cc(OC)c(OC)cc1/C=N/NC(=O)c1cc(-c2cccn2C)n[nH]1,1%,i,0%,2%,i,-3%
COc1ccc(CNC(=O)CCNC(=O)c2ccco2)cc1OC,5%,i,5%,6%,?,-2%
COc1ccc(N2CCN(C(=O)CCc3ccccc3OC)CC2)cc1,17%,i,4%,?,i,?
C=CCn1c(CNC(=O)c2cccs2)nnc1SCc1ccc(Cl)cc1Cl,-27%,i,-16%,?,i,?
CCN1CCN(c2ccc(S(=O)(=O)N3CCCCC3)cc2NC(=O)Cc2ccccc2)CC1,0%,i,1%,-13%,i,-21%
COc1ccc(-c2cc(C(=O)N(C)Cc3nc4ccccc4c(=O)[nH]3)c3ccccc3n2)cc1OC,-4%,i,-4%,21µM*,?,?
Nc1ccccc1O,18µM*,i,21µM*,16µM*,i,?
COc1ccc(Cl)cc1NC(=O)c1cccc(S(=O)(=O)Nc2c(C)n(C)n(-c3ccccc3)c2=O)c1,-4%,i,-17%,-30%,i,-24%
